Drawing on PubChem BioAssay (NCI), this text covers growth for 40 molecules.

The panel holds about 83,000 compounds, 20% with a hit somewhere; the sample as a whole holds those more often.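 Single-dose data. Exposure time 48 hours. Values below 10 considered active.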 The source made the active and inactive calls.

In the assay the test system is SR leukemia. Put plainly: NCI-60 one-dose screen, 48 h (100 = growth as untreated, 0 = no growth, -100 = all killed). The conditions noted are these: 10 µM unless noted. As for the experimental part: Growth inhibition of the SR human tumor cell line is measured as a screen for anti-cancer activity. Cells are grown in 96 well plates and exposed to the test compound for 48 hours. Compounds are tested at a single concentration, which is 10^-5 M for most compounds. The reported endpoint is percent growth (GI% or GIPRCNT), where numbers from 0 - 100% represent growth inhibition, and numbers from -100% - 0 represent cell death. For example, a value of 40 represents 60% growth inhibition. A value of 0 means no net growth occurred over the course of the experiment. A value of -40 indicates 40% of cells at the beginning of the experiment died by the end of the experiment. A value of -100 means all cells are dead at the end of the experiment.
NCI-60 Human Tumor Cell Lines Screen was performed using the standard one-dose NCI protocol, which is described in more detail at https://dtp.cancer.gov/discovery_development/nci-60/default.htm.
Compounds with GIPRCNT values below 10 were considered active. Activity score was based on GIPRCNT using the following formula: […]
Score is 0 for GIPRCNT values of 100 or above, 50 for GIPRCNT values of 0, and 100 for GIPRCNT values of -100.
On to `COc1ccc(-c2cc(-c3cccs3)n(N=O)c(=O)c2C#N)cc1`, for which the growth was 114% (inactive).
The figure for `COc1ccc(O)c(-c2cc(-c3ccc(Cl)cc3)c(C#N)c(=O)[nH]2)c1` is 33.5% (inactive); for `COc1cc2c(cc1OC)C(=O)/C(=C/c1cc(-c3ccc4c(c3)OCO4)n[nH]1)C2` it is -43.8% (active).
Under `Cc1cc(N(CCNc2ccnc3cc(Cl)ccc23)Cc2ccco2)nc(Cl)n1` stands -14.5% (active); under `C[C@@H](C(=O)O)c1ccc2c3cc(Cl)ccc3n(Cc3cc(=O)oc4ccc(Cl)cc34)c2c1`, 94.7% (inactive).
The figure for `Nc1c(Cl)cc(N=Nc2ccccc2)cc1Cl` is 85.4% (inactive); for `O=C1Nc2ccccc2/C1=C/c1cn(CCCn2c3ccccc3c(=O)c3ccccc32)c2ccccc12` it is 84% (inactive); for `O=[N+]([O-])c1ccc(/C=N\Nc2ccccc2)cc1` it is 106% (inactive).
With `Clc1cc(Cl)cc(Nc2ccc3c(OCCCN4CCOCC4)cccc3n2)c1`, the growth was 6.22% (active).
The figure for `Cc1ccc2oc(=O)cc(-c3sc(N4CCCCC4)nc3-c3ccccc3)c2c1` is 77.3% (inactive); for `CCOC(=O)C/C(=C\c1ccccc1)C(C)=O` it is 96.7% (inactive); for `CC(=O)N1N=C(c2ccc(C)cc2)CC1c1ccc(Oc2ccc(Br)cc2)cc1` (stereo not given) it is 93.9% (inactive).
Under `COc1ccc(-c2cc(/C=C/C(=O)c3ccc(OC)c(OC)c3)[nH]n2)cc1` stands -32.7% (active).
The figure for `O=S(=O)(NCCNc1cc(-c2cn(-c3ccccc3)nc2-c2cccc(O)c2)ccn1)c1cccc(F)c1` is 18.9% (inactive).
On to `O=C(CI)Nc1ccc(O)c2ccccc12`, for which the growth was -1.5% (active).
Under `C=C(C)[C@@H]1CC[C@]2(CN)CC[C@]3(C)[C@H](CC[C@@H]4[C@@]5(C)CCC(=O)NC(C)(C)[C@@H]5CC[C@]43C)[C@@H]12` stands -27.1% (active).
The figure for `[B-][N+](CC)(CC)c1ccccc1` is 74.7% (inactive); for `C#CCn1c2c(c3ccccc31)C[C@]1(C)[C@H]3CC[C@@H]4[C@@H]5C(=CCC[C@H]5C(=C)C)CC[C@@]4(C)[C@]3(C)CC[C@H]1C2(C)C` it is 82.7% (inactive); for `COc1cccc(-c2nn(-c3ccccc3)cc2-c2ccnc(NCCCNS(=O)(=O)c3ccc(Br)cc3)c2)c1` it is 13.3% (inactive).
Consider `CC/C(=N/NC(N)=O)c1ccccc1`, for which the growth was 110% (inactive).
Under `O=C(N/N=C\c1c(O)ccc2ccccc12)C1CC1` stands 18.3% (inactive); under `O=C(O[C@@H]1Cc2c(O)cc(O)cc2O[C@@H]1c1cc(O)c(O)c(O)c1)c1cc(O)c2c(c1)OCO2`, 72.1% (inactive).
The figure for `Nc1nc2c3ccncc3cc(-c3cccc(Cl)c3)c2c2cnccc12` is 9.04% (active); for `Cn1cc(-c2nc(-c3c[nH]c4ncccc34)cs2)c2ccccc21` it is 40% (inactive).
With `COC(=O)[C@]12CC[C@@H](C)[C@H](C)[C@@H]1C1=CC[C@@H]3[C@@]4(C)C=C(O)C(=O)C(C)=C4CC[C@@]3(C)[C@]1(C)CC2`, the growth is 20.4% (inactive).
Under `COc1ccc(-c2nc3c(c(C)nn3-c3ccc(F)cc3)c(=O)[nH]2)cc1` stands 15.9% (inactive).
Under `CC1(C)c2ccccc2C(=O)C1(Br)Cc1ccccc1` (stereo not given) stands 53.5% (inactive); under `Cn1nc(-c2ccccc2)c2c(-c3ccccc3)onc2c1=O`, 26.4% (inactive); under `N#CC1=C(N)Oc2c(sc3c(F)cccc23)C1c1ccc(Cl)cc1` (stereo not given), 10.8% (inactive).
Under `O=S(=O)(NCCCNc1cc(-c2cn(-c3ccccc3)nc2-c2cccc(O)c2)ccn1)c1ccc(F)cc1` stands 6.17% (active).
As for `COc1cc(/C=C/c2cc(/C=C/c3ccc(O)c(OC)c3)n(-c3ccc(Cl)cc3)c(=O)n2)ccc1O`, the growth was 36.4% (inactive).
Under `CC1(c2ccccc2)OC1C(=O)O` (stereo not given) stands 101% (inactive).
The figure for `COC(=O)[C@]12CC[C@@H](C)[C@H](C)[C@@H]1C1=CC[C@@H]3[C@@]4(C)C(c5ncon5)=C[C@@](C)(CO)C4=CC[C@@]3(C)[C@]1(C)CC2` is -15.5% (active).
`O=C1c2ccccc2C(=Cc2ccccc2)c2ccccc21`: the growth was 8.17% (active).
The figure for `O=C1c2ccccc2NC(c2cn(-c3ccccc3)nc2-c2cccs2)N1Cc1ccccc1` (stereo not given) is 66.8% (inactive); for `CCOc1ccc(NC(=O)c2ccoc2COc2ccccc2)cc1` it is 113% (inactive).
The figure for `Cn1cc(-c2csc(-c3cn(CCCN4CCCCC4)c4ccc(F)cc34)n2)c2cccnc21` is 65.9% (inactive); for `Cc1cc(N2CCCCC2)nc(N(CCNc2ccnc3cc(Cl)ccc23)Cc2ccco2)n1` it is -15.8% (active); for `CCCCC/C(=C\c1ccccc1)C1OC(C)C(C)O1` (stereo not given) it is 99.4% (inactive).
On to `O=C1CCCC=CC[C@H]2C=C(Cl)C(=O)C2=CC[C@H](CCCCC(F)(F)F)OC(=O)CCCC=CC[C@H]2C=C(Cl)C(=O)C2=CC[C@H](CCCCC(F)(F)F)OC(=O)CCCC=CC[C@H]2C=C(Cl)C(=O)C2=CC[C@H](CCCCC(F)(F)F)O1`, for which the growth is 11.6% [6.25 µM] (inactive).
